B1: unnamed (peptide)
chain: EQEEIAPSLPSRNSI
B2: unnamed (peptide)
chain: DKSRPPRPPPKPLHL

molecular target: AgAbp1; test: SPOT peptide array binding signal intensity (averaged, normalized) (arbitrary units (background-subtracted, floor 0; scale differs between SH3 domains)); higher = stronger binding of the SH3 domain to the peptide
Outline: (§1)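 Binding signal is given in arbitrary units that differ between domains and is the normalized, background-subtracted spot intensity averaged across replicates. Each GST-SH3 fusion from one of four yeast species was made in E. coli BL21(DE3), purified on glutathione Sepharose and incubated at 10 μg/ml overnight at 4°C on cellulose-bound synthetic 15-mer peptides in which cysteines were replaced by serines. Detection used anti-GST antibody, an HRP anti-mouse secondary and luminol, followed by imaging and Genespotter quantification.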

Binder	SPOT peptide array binding signal intensity
B1	6
B2	1130

molecular target: AgBbc1; test: as above
Outline: as §1

Binder	SPOT peptide array binding signal intensity
B1	≤ 0
B2	193

molecular target: AgBem1-D1; test: as above
Outline: as §1

Binder	SPOT peptide array binding signal intensity
B1	≤ 0
B2	≤ 0

molecular target: AgBzz1-D1; test: as above
Outline: as §1

Binder	SPOT peptide array binding signal intensity
B1	10.5
B2	256

molecular target: AgBzz1-D2; test: as above
Outline: as §1

Binder	SPOT peptide array binding signal intensity
B1	1
B2	134

molecular target: AgCyk3; test: as above
Outline: as §1

Binder	SPOT peptide array binding signal intensity
B1	≤ 0
B2	≤ 0

molecular target: AgFus1; test: as above
Outline: as §1

Binder	SPOT peptide array binding signal intensity
B1	≤ 0
B2	0.5

molecular target: AgHof1; test: as above
Outline: as §1

Binder	SPOT peptide array binding signal intensity
B1	4.25
B2	14.2

molecular target: AgHse1; test: as above
Outline: as §1

Binder	SPOT peptide array binding signal intensity
B1	≤ 0
B2	≤ 0

molecular target: AgLsb1; test: as above
Outline: as §1

Binder	SPOT peptide array binding signal intensity
B1	17.5
B2	1.5

molecular target: AgLsb4; test: as above
Outline: as §1

Binder	SPOT peptide array binding signal intensity
B1	1050
B2	15

molecular target: AgMyo5; test: as above
Outline: as §1

Binder	SPOT peptide array binding signal intensity
B1	≤ 0
B2	62.2

molecular target: AgNbp2; test: as above
Outline: as §1

Binder	SPOT peptide array binding signal intensity
B1	10
B2	62.5

molecular target: AgRvs167; test: as above
Outline: as §1

Binder	SPOT peptide array binding signal intensity
B1	3
B2	1.33

molecular target: AgSho1; test: as above
Outline: as §1

Binder	SPOT peptide array binding signal intensity
B1	≤ 0
B2	250

molecular target: AgSla1-D1-D2; test: as above
Outline: as §1

Binder	SPOT peptide array binding signal intensity
B1	≤ 0
B2	≤ 0

molecular target: AgSla1-D3; test: as above
Outline: as §1

Binder	SPOT peptide array binding signal intensity
B1	≤ 0
B2	9

molecular target: CaAbp1-D1; test: as above
Outline: as §1

Binder	SPOT peptide array binding signal intensity
B1	≤ 0
B2	782

molecular target: CaAbp1-D2; test: as above
Outline: as §1

Binder	SPOT peptide array binding signal intensity
B1	7.5
B2	1940

molecular target: CaBbc1; test: as above
Outline: as §1

Binder	SPOT peptide array binding signal intensity
B1	5.5
B2	334

molecular target: CaBem1-D1; test: as above
Outline: as §1

Binder	SPOT peptide array binding signal intensity
B1	2
B2	120

molecular target: CaBzz1-D1; test: as above
Outline: as §1

Binder	SPOT peptide array binding signal intensity
B1	≤ 0
B2	2800

molecular target: CaBzz1-D2; test: as above
Outline: as §1

Binder	SPOT peptide array binding signal intensity
B1	≤ 0
B2	578

molecular target: CaCyk3; test: as above
Outline: as §1

Binder	SPOT peptide array binding signal intensity
B1	1
B2	34.5

molecular target: CaFus1; test: as above
Outline: as §1

Binder	SPOT peptide array binding signal intensity
B1	22
B2	≤ 0

molecular target: CaHof1; test: as above
Outline: as §1

Binder	SPOT peptide array binding signal intensity
B1	1
B2	0.5

molecular target: CaHse1; test: as above
Outline: as §1

Binder	SPOT peptide array binding signal intensity
B1	4
B2	63.2

molecular target: CaLsb1; test: as above
Outline: as §1

Binder	SPOT peptide array binding signal intensity
B1	0.5
B2	≤ 0

molecular target: CaLsb4; test: as above
Outline: as §1

Binder	SPOT peptide array binding signal intensity
B1	5990
B2	471

molecular target: CaMyo5; test: as above
Outline: as §1

Binder	SPOT peptide array binding signal intensity
B1	≤ 0
B2	0.5

molecular target: CaNbp2; test: as above
Outline: as §1

Binder	SPOT peptide array binding signal intensity
B1	≤ 0
B2	56

molecular target: CaRvs167; test: as above
Outline: as §1

Binder	SPOT peptide array binding signal intensity
B1	43.8
B2	5.33

molecular target: CaRvs167-3; test: as above
Outline: as §1

Binder	SPOT peptide array binding signal intensity
B1	1
B2	2

molecular target: CaSho1; test: as above
Outline: as §1

Binder	SPOT peptide array binding signal intensity
B1	≤ 0
B2	5.5

molecular target: CaSla1-D1-D2; test: as above
Outline: as §1

Binder	SPOT peptide array binding signal intensity
B1	≤ 0
B2	458

molecular target: CaSla1-D3; test: as above
Outline: as §1

Binder	SPOT peptide array binding signal intensity
B1	≤ 0
B2	14.2

molecular target: ScAbp1; test: as above
Outline: as §1

Binder	SPOT peptide array binding signal intensity
B1	14.5
B2	516

molecular target: ScBbc1; test: as above
Outline: as §1

Binder	SPOT peptide array binding signal intensity
B1	≤ 0
B2	14.5

molecular target: ScBem1-D1; test: as above
Outline: as §1

Binder	SPOT peptide array binding signal intensity
B1	≤ 0
B2	≤ 0

molecular target: ScBzz1-D1; test: as above
Outline: as §1

Binder	SPOT peptide array binding signal intensity
B1	7
B2	118

molecular target: ScBzz1-D2; test: as above
Outline: as §1

Binder	SPOT peptide array binding signal intensity
B1	1
B2	3

molecular target: ScCyk3; test: as above
Outline: as §1

Binder	SPOT peptide array binding signal intensity
B1	1
B2	≤ 0

molecular target: ScFus1; test: as above
Outline: as §1

Binder	SPOT peptide array binding signal intensity
B1	1
B2	≤ 0

molecular target: ScHof1; test: as above
Outline: as §1

Binder	SPOT peptide array binding signal intensity
B1	1.5
B2	0.5

molecular target: ScHse1; test: as above
Outline: as §1

Binder	SPOT peptide array binding signal intensity
B1	7
B2	≤ 0

molecular target: ScLsb1; test: as above
Outline: as §1

Binder	SPOT peptide array binding signal intensity
B1	127
B2	210

molecular target: ScLsb2; test: as above
Outline: as §1

Binder	SPOT peptide array binding signal intensity
B1	8
B2	≤ 0

molecular target: ScLsb3; test: as above
Outline: as §1

Binder	SPOT peptide array binding signal intensity
B1	4150
B2	1660

molecular target: ScLsb4; test: as above
Outline: as §1

Binder	SPOT peptide array binding signal intensity
B1	2440
B2	11

molecular target: ScMyo3; test: as above
Outline: as §1

Binder	SPOT peptide array binding signal intensity
B1	≤ 0
B2	170

molecular target: ScMyo5; test: as above
Outline: as §1

Binder	SPOT peptide array binding signal intensity
B1	≤ 0
B2	306

molecular target: ScNbp2; test: as above
Outline: as §1

Binder	SPOT peptide array binding signal intensity
B1	2.5
B2	244

molecular target: ScPex13; test: as above
Outline: as §1

Binder	SPOT peptide array binding signal intensity
B1	646
B2	669

molecular target: ScRvs167; test: as above
Outline: as §1

Binder	SPOT peptide array binding signal intensity
B1	244
B2	47.7

molecular target: ScSho1; test: as above
Outline: as §1

Binder	SPOT peptide array binding signal intensity
B1	≤ 0
B2	379

molecular target: ScSla1-D1-D2; test: as above
Outline: as §1

Binder	SPOT peptide array binding signal intensity
B1	1
B2	83

molecular target: ScSla1-D3; test: as above
Outline: as §1

Binder	SPOT peptide array binding signal intensity
B1	1
B2	≤ 0

molecular target: SpAbp1-D1; test: as above
Outline: as §1

Binder	SPOT peptide array binding signal intensity
B1	1
B2	1120

molecular target: SpBbc1; test: as above
Outline: as §1

Binder	SPOT peptide array binding signal intensity
B1	2
B2	≤ 0

molecular target: SpBzz1-D1; test: as above
Outline: as §1

Binder	SPOT peptide array binding signal intensity
B1	≤ 0
B2	684

molecular target: SpBzz1-D2; test: as above
Outline: as §1

Binder	SPOT peptide array binding signal intensity
B1	1

molecular target: SpCyk3; test: as above
Outline: as §1

Binder	SPOT peptide array binding signal intensity
B1	≤ 0

molecular target: SpHof1; test: as above
Outline: as §1

Binder	SPOT peptide array binding signal intensity
B1	1

molecular target: SpHof1-2; test: as above
Outline: as §1

Binder	SPOT peptide array binding signal intensity
B1	≤ 0

molecular target: SpHof1-3; test: as above
Outline: as §1

Binder	SPOT peptide array binding signal intensity
B1	0.75

molecular target: SpHse1; test: as above
Outline: as §1

Binder	SPOT peptide array binding signal intensity
B1	≤ 0

molecular target: SpLsb1; test: as above
Outline: as §1

Binder	SPOT peptide array binding signal intensity
B1	13

molecular target: SpLsb4; test: as above
Outline: as §1

Binder	SPOT peptide array binding signal intensity
B1	4140

molecular target: SpMyo1; test: as above
Outline: as §1

Binder	SPOT peptide array binding signal intensity
B1	≤ 0

molecular target: SpNbp2; test: as above
Outline: as §1

Binder	SPOT peptide array binding signal intensity
B1	5.5

molecular target: SpPex13; test: as above
Outline: as §1

Binder	SPOT peptide array binding signal intensity
B1	≤ 0

molecular target: SpRvs167; test: as above
Outline: as §1

Binder	SPOT peptide array binding signal intensity
B1	450

molecular target: SpSla1-D1-D2; test: as above
Outline: as §1

Binder	SPOT peptide array binding signal intensity
B1	2

molecular target: SpSla1-D3; test: as above
Outline: as §1

Binder	SPOT peptide array binding signal intensity
B1	1

— the supplement of paper PMC4466140
